KCNQ2 inh – inhibitors of rat KCNQ2 potassium channel | B-score at 10 µM | AID 2156 | 1.1% of 310,000 active | CHO-K1 KCNQ2, FluxOR thallium flux, 20 min; active compounds read low;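 active = fluorescence ratio B-score at most minus 3 library SDs, with starting brightness B-score within 2 library SDs, cut at about -5.5 in these data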
KCNQ2 enhance – KCNQ2 (rat) channel potentiation; O88943; 0.54% of 310,000 active; CHO-K1 KCNQ2, FluxOR thallium flux fluorescence; active compounds read high; AID 2239; B-score at 10 µM;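 active = fluorescence ratio B-score at least 3 SD of library B-scores, with initial fluorescence B-score within 3 of them, cut at about 5.3 in these data; same plate scores as AID 2156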;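 note: B-score of peak minus minimum over baseline fluorescence ratio after K+ and Tl+ stimulus; positive B-score means potentiation of KCNQ2 with more thallium influx and brighter signal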
Kir21 confirm – confirmation of mouse Kir2.1 potassium channel inhibitors | shares compounds with KCNQ2 enhance | Kir2.1-expressing cells, FluxOR thallium flux fluorescence; active compounds read low | Tl flux remaining, % of negative control (active compounds read low), % at 10 µM | 41% of 2,300 active;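 active = Primary-screen hit whose thallium flux fell at least 3 control SD below untreated wells in both duplicates, with normal baseline fluorescence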;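 note: 0% = blank wells without stimulus and 100% = stimulated no-compound controls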
HEK293 Tl flux – alters thallium flux in parental HEK293 cells, Kir2.1 counter-screen | FluxOR thallium flux fluorescence; 0% = unstimulated blank wells | 19% of 2,300 active | FluxOR signal as % of negative control (100 = no effect), % at 10 µM | shares compounds with KCNQ2 enhance;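 active = dye signal at least 3 control SD above or below untreated wells in both duplicates, raw fluorescence within 3, either direction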;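 note: percent is based on the flux ratio of peak minus minimum fluorescence over baseline F0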
CHO-K1 ctr – counter-screen for KCNQ2 potentiators: effect in parental CHO-K1 cells. shares compounds with KCNQ2 enhance. FluxOR thallium flux fluorescence; zero = vehicle mean+3SD, 100% = vehicle-minus-blank window. activity increase over 3SD of controls, % at 10 µM. 43% of 1,200 active. AID 2282;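 active = signal rise of at least 3 SD above the untreated control mean, in both duplicate wells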;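 note: counter screen of KCNQ2 potentiator hits so any rise reflects channel-independent effects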
KCNQ1 pot spec – human KCNQ1 counter-target activity of KCNQ2 potentiators | shares compounds with KCNQ2 enhance | CHO KCNQ1 stable, FluxOR thallium flux fluorescence; beyond 3SD, as % of vehicle-control signal | activation over 3SD threshold, % at 10 µM | 28% of 1,200 active | AID 2283;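 active = fluorescence ratio rise of at least 3 SD of vehicle wells above their mean, in both replicate wells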;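 note: 0% = vehicle mean plus 3 SD and 100% = vehicle minus unstimulated blank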
KCNQ2 pot confirm – rat KCNQ2 channel potentiator confirmation | shares compounds with KCNQ2 enhance | CHO-KCNQ2 cells, FluxOR thallium flux fluorescence | 68% of 1,200 active | potentiation, less the hit threshold, % at 10 µM;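 active = fluorescence ratio rising 3 SD or more over the vehicle control mean in both replicates, plus primary screen hit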;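 note: peak minus minimum thallium fluorescence divided by baseline after K/Tl stimulus; 0% = vehicle mean plus 3 SD and 100% = vehicle minus unstimulated blank difference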
Kir2-1 sel – selectivity of KCNQ2 potentiators: effect on mouse Kir2.1; shares compounds with KCNQ2 enhance; HEK293 Kir2.1, FluxOR thallium flux fluorescence; activity over 3SD threshold, % at 10 µM; 2% of 1,200 active;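 active = fluorescence ratio rise of at least 3 SD above the vehicle-control mean, seen in both replicates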;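 note: 0% = vehicle mean plus 3 SD and 100% = vehicle minus no-stimulus blank window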
KCNQ2 W236L MoA – potentiates the retigabine-insensitive rat KCNQ2 W236L mutant channel; shares compounds with KCNQ2 enhance; CHO KCNQ2-W236L, automated patch clamp current; AID 2558; current increase over 3SD of negative controls (%), active compounds read high, % at 25 µM; 10% of 940 active;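 active = current increase at least 3 SD of the untreated controls above them in both duplicate recordings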
* hit, by the source's call; i = inactive; · = no result given. The list is not random: actives were taken first. Their share in the collection is about 1.6%.

SMILES	KCNQ2 inh	KCNQ2 enhance	Kir21 confirm	HEK293 Tl flux	others
CC(=O)Nc1ccc(NC(=O)c2nc(S(=O)(=O)Cc3ccccc3)ncc2Cl)cc1	i	·	·	·
c1ccc(CSc2nnnn2-c2cccc3ccccc23)nc1	i	·	66.5%*	i
COC(=O)COc1ccc(/C=C2/SC(=O)N(CC(=O)N3CCCC3)C2=O)cc1Br	i	·	·	·
CC(C)(C)n1cnc(C(N)=O)c1N	i	0.77	·	·
CC(C)CN(Cc1c(O)ccc2ccccc12)CC(C)C	i	6.48*	i	i	CHO-K1 ctr=-13.3;KCNQ1 pot spec=-12.2;KCNQ2 pot confirm=-29.1;Kir2-1 sel=-41.2
COC(=O)c1c(NC(=O)c2ccc(C)c(S(=O)(=O)Nc3ccccc3C)c2)sc2c1CCCC2	i	·	·	·
COc1ccc(OC)c2sc(N(CCCN(C)C)C(=O)CCS(=O)(=O)c3ccccc3)nc12	i	9.92*	·	·	CHO-K1 ctr=-0.3;KCNQ1 pot spec=67.6*;KCNQ2 pot confirm=-3.5;Kir2-1 sel=-56.3
CC(C)(C)c1nn(-c2ccccc2)c2[nH]c(=O)c(C=O)cc12	i	6.8*	i	i	CHO-K1 ctr=4.4*;KCNQ1 pot spec=12.4*;KCNQ2 pot confirm=-4.9;Kir2-1 sel=-42.0
CCOc1nc(C)cc(C)c1S(=O)(=O)c1cccc(Cl)c1	i	·	61.0%*	i
CCOc1cc(N2CCOCC2)c(OCC)cc1NC(=O)CN1C(=O)NC(Cc2ccccc2)C1=O (centres undefined)	i	·	·	·
COc1ccc(N2CCN(Cc3cc4c(cc3O)CCC4)CC2)cc1	i	0.46	·	·
O=C(COc1ccccc1F)NCc1nc2ccccc2[nH]1	i	·	·	·
COC(=O)C1=C(C)N(CCc2ccc(OC)c(OC)c2)C(=O)C1	i	·	·	·
COC(=O)C1=C(C)N(Cc2ccccc2)C(=NCC(C)C)N[C@H]1c1ccccc1	i	·	i	i
COc1ccc(-c2nnc(Nc3nc4c(OC)cccc4s3)o2)c(OC)c1	i	0.68	·	·
Brc1ccccc1OCCCn1cnc2ccccc21	i	·	·	·
CNC(=O)C1Cc2ccccc2CN1S(=O)(=O)c1cccs1 (centres undefined)	i	0.1	·	·
Cc1ccc(SCC(=O)OCC(=O)N(C)CC(=O)Nc2ccc(F)cc2)cc1C	i	7.03*	i	i	CHO-K1 ctr=10.4*;KCNQ1 pot spec=1.0*;KCNQ2 pot confirm=-2.0;Kir2-1 sel=-34.9;KCNQ2 W236L MoA=i
Cc1ccc(NC(=O)CN(C)CC(=O)Nc2ccccc2-c2ccccc2)cc1	i	·	·	·
COc1cccc(N=Nc2c(N)[nH]n3c(=O)cc(-c4ccccc4)nc23)c1	i	5.93*	i	i	CHO-K1 ctr=-7.4;KCNQ1 pot spec=-19.2;KCNQ2 pot confirm=-8.8;Kir2-1 sel=-24.4
Cc1sc2nc(C(C)C)nc(SCC(=O)NCc3ccco3)c2c1C	i	4.6	i	218.0%*
COc1ccc(/C=N/Nc2nc(C)cc(-c3ccccc3)n2)c(OC)c1	i	1.78	·	·
C=CCn1c(SCc2ccccc2)nc2scc(-c3ccc(C)o3)c2c1=O	i	0.16	·	·
O=C(Nc1cccc(-c2cn3c(n2)SCC3)c1)c1ccc(Br)o1	i	·	·	·
CCCCN(CCCC)CCNC(=O)CN1C(=O)COc2ccc(S(=O)(=O)N3CCC(C)CC3)cc21	i	·	·	·
